Sfp PPTase inh: qHTS Assay for Inhibitors of Bacillus subtilis Sfp phosphopantetheinyl transferase (PPTase) | Biochemical Sfp PPTase activity, qHTS | Potency, µM, inactives show largest response in the series, negative = inhibition, actives largely listed as inhibitors | 310,000 tested, 3.5% active;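 also: the enzyme is Sfp with the accession as filed and its product quenches rhodamine fluorescence; 0% = enzyme reaction without inhibitor and -100% = no enzyme wells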
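Compounds were incubated with enzyme (final 15 nM) for 15 min at room temperature before substrate addition started the reaction. Fluorescence at 525 nm excitation, 598 nm emission was recorded immediately and after 30 minutes.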
BAZ2B inh: qHTS Assay for Inhibitors of BAZ2B; Bromodomain adjacent to zinc finger domain protein 2B (Homo sapiens), Q9UIF8; AlphaScreen BAZ2B-H3K14Ac peptide displacement; Potency, µM (top dose mostly 114 µM), without a hit: at the top dose activity change, negative = inhibition, actives largely listed as inhibitors; 360,000 tested, 4.4% active; AID 504333, 2011; also: % is scaled to controls: 0 for no effect and ±100 for the full control effect; nearly all actives have a fitted effect of over 60% in size
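Complex of BAZ2B and biotin-H3K14Ac (50 nM apiece) forms over 30 min at RT, then faces library compounds up to 110 uM for another 30 min; AlphaScreen beads added, 20 min dark incubation, luminescence read.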
L3MBTL1 block: qHTS Assay for the Inhibitors of L3MBTL1; 230,000 tested, 0.66% active; Potency, µM (doses to about 57.1 µM), for inactives: top-dose activity, negative = inhibition, hits mostly inhibitors; AID 485360, 2010; Lethal(3)malignant brain tumor-like protein 1 (Homo sapiens), Q9Y468; AlphaScreen L3MBTL1–H3K9me1 peptide binding; also: % is scaled to controls: 0 for no effect and ±100 for the full control effect; nearly all actives have a fitted effect of over 60% in size
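L3MBTL1 50 nM + b-AHA-H3(1-15)K9me1 75 nM, 30 min RT; compound added, 30 min RT; streptavidin donor/Ni-chelate acceptor beads 10 ug/mL each final, 30 min RT dark; AlphaScreen read.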
HP1b chromo inh: HTS for Inhibitors of HP1-beta Chromodomain Interactions with Methylated Histone Tails; AlphaScreen HP1-beta / biotin-H3K9me3 peptide binding; Potency, µM (titrated, usually from 114 µM), without a hit: top-dose activity change, negative = inhibition, usual class: inhibitors; 390,000 tested, 0.56% active; AID 540317, 2011; also: nearly all actives have a fitted effect of over 70% in size
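Compound inhibition of the preformed complex between 50 nM HP1-beta and 50 nM biotinylated H3K9me3 peptide was read by AlphaScreen. Buffer was PBS pH 7.4 with 0.01% Tween-20. Incubations ran 30 min at room temperature, with 10 ug/mL donor/acceptor beads.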
JMJD2A Tudor: qHTS Assay for Inhibitors of JMJD2A-Tudor Domain; Lysine-specific demethylase 4A (Homo sapiens), O75164; AlphaScreen JMJD2A-Tudor / H3K4me3 peptide binding; Potency, µM (series often up to 114 µM), inactives show top-dose activity change, negative = inhibition, usual class: inhibitors; 390,000 tested, 4.4% active; also: % is scaled to controls: 0 for no effect and ±100 for the full control effect; nearly all actives have a fitted effect of over 50% in size
Target sequence (O75164 whole entry, looked up, the tested form may be a part): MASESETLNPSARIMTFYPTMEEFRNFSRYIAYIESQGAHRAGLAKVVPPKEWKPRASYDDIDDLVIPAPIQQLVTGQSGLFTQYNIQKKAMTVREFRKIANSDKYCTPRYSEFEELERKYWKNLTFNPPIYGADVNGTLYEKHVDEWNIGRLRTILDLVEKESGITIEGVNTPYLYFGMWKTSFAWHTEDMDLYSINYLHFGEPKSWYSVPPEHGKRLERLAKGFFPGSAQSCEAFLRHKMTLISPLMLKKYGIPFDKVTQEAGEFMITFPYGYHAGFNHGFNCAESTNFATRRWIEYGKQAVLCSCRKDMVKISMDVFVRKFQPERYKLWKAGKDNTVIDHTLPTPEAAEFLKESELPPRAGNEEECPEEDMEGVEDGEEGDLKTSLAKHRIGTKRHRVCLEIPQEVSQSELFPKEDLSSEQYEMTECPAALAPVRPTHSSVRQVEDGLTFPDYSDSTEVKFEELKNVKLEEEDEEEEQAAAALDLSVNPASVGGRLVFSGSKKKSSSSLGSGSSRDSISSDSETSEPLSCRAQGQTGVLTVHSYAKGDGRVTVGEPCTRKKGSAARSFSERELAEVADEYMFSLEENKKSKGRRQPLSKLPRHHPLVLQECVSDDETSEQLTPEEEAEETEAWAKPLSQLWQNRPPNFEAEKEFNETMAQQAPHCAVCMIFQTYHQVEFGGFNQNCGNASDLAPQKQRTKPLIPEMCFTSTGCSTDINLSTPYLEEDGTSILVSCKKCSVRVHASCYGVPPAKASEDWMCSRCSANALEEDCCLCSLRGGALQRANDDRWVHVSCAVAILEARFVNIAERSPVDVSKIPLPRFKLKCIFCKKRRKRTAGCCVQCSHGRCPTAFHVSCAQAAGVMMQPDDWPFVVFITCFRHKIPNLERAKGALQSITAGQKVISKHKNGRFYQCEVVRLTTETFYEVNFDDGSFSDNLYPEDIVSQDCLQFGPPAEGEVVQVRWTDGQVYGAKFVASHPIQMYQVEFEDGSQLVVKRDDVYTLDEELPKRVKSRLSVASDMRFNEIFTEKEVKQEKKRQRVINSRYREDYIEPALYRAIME
G9a inh: qHTS Assay for Inhibitors of Histone Lysine Methyltransferase G9a | 350,000 tested, 8.8% active | Potency, µM (series often up to 102 µM), without a hit: at the highest dose activity, negative = inhibition, hits mostly inhibitors | G9a H3K9 monomethylation, AlphaScreen, 2 h | AID 504332, 2011; also: % is scaled to controls: 0 for no effect and ±100 for the full control effect; nearly all actives have a fitted effect of over 75% in size
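AlphaScreen detection with an anti-monomethyl H3K9 antibody quantified product after a 2 h room-temperature reaction containing 500 nM biotinylated H3K9 peptide, 20 µM SAM and 20 nM enzyme, which had been preincubated 15 min with compound.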
* hit, by the source's call; ? = inconclusive; · = no result given; [ ] = remark or other dose. Compounds with a hit are over-represented: about 12% of the library has one in this group of screens. Calls follow the shape of the dose curve; as a rule, active = well fitted curve in the direction sought with a large enough effect; inconclusive = small, poorly fitted or top-dose-only effect, or another doubt; inactive = no such curve, though single readings can be large; an effect the other way counts as inactive or inconclusive. Potency is read from the fitted curve at half-maximal effect.

SMILES	Sfp PPTase inh	BAZ2B inh	L3MBTL1 block	HP1b chromo inh	JMJD2A Tudor	G9a inh
CCCCCCC(=O)Nc1nc(C)c(-c2csc(Nc3cc(OC)ccc3OC)n2)s1	11.3%	?	-18.0%	-12.9%	50.1µM*	?
CC(C)NC(=O)[C@@H]1C[C@H]1[C@@H](NC(=O)OCc1ccccc1)c1ccccc1	20.9%	·	·	·	·	·
N#C/C(=C\c1ccc(-c2ccc(C(=O)O)cc2)o1)C(=O)Nc1ccccc1C(=O)O	·	?	·	-4.7%	79.4µM*	?
CCOP(=O)(OCC)C(Nc1cccc(C(F)(F)F)c1)c1ccc(F)cc1 (configuration not stated)	4.7%	9.6%	8.2%	47.4%	-10.4%	14.6%[59 µM]
CCCOC(=O)c1c(NC(=O)c2cc3ccccc3c(=O)o2)sc2c1CCC(C)C2 (configuration not stated)	·	6.5%	·	21.9%	3.8%	3.5%[59 µM]
Cc1ccc(NC(=O)CN2C(=O)COc3ccc(S(=O)(=O)N4CCCCCC4)cc32)c(C)c1	·	-14.8%	·	38.7%	-2.9%	-26.3%[59 µM]
Cn1nc(C(=O)Nc2nc3ccccc3[nH]2)ccc1=O	-13.2%	?	7.6%	18.5%	-35.4%	31.6µM*
N#Cc1c(NCCCO)nc(-c2ccco2)c2c1CCCC2	39.8µM*	6.0%	·	25.4%	15.2%	3.16µM*
CCc1cccc(NC(=O)Cn2c(=O)n(Cc3ccccc3)c(=O)c3c2c2cc(OC)ccc2n3C)c1	·	-14.6%	·	17.9%	-8.6%	-8.3%[59 µM]
CCc1ccc(CNC(=O)C2COc3ccc(OC)cc3C2)cc1 (configuration not stated)	·	-0.5%	·	14.5%[57 µM]	-8.6%	12.6%[59 µM]
CCOc1ccccc1-c1noc(CSc2nnc(-c3ccncc3)n2-c2ccc(F)cc2)n1	·	-21.0%	·	24.5%	-20.8%	0.6%[59 µM]
Cn1cccc1Cc1nnc(SCC(N)=O)n1CCc1ccccc1	-2.4%	-25.6%	-12.0%	35.7%	-20.4%	44.7µM*
C[C@H]1[C@@H](OC(=O)CCC(=O)O)OC2OC3(C)CC[C@H]4[C@H](C)CC[C@@H]1[C@@]24OO3 (some centres not stated)	12.9%	·	·	·	·	-10.2%[12.7 µM]
O=C(Nc1ccc(Cl)cc1Cl)c1cccc(N2C(=O)C=CC2=O)c1	16.1%	3.6%	0.8%	?	3.16µM*	?
O=C(O)c1ccc(Nc2nc(-c3cccnc3)nc3ccccc23)cc1	13.1%	-0.8%	0.7%	·	·	56.2µM*
Cc1ccccc1OCC(=O)OCc1cc(=O)n2ccsc2n1	·	-0.7%	·	27.5%	-3.0%	19.8%[59 µM]
Cc1ccc(Sc2c(C)nn(-c3ccccc3)c2OC(=O)C(C)(C)C)cc1	·	16.8%	·	109.3%	25.6%	10µM*
S=c1[nH]nc(Cc2cccc3ccccc23)n1-c1ccccc1	17.9%	-33.6%	·	7.7%	79.4µM*	?
O=C(CSc1nnc(CNc2ccc(F)cc2)n1Cc1ccco1)NC1CC1	56.2µM*	-23.4%	-5.9%	43.0%	-7.5%	?
CCCCCCCCCCCCCCCC[n+]1ccc(/C=N/O)cc1	31.6µM*	5.6%	10.0%	-3.6%	-25.3%	8.7%[59 µM]
CC(C)(C)c1ccccc1OCC(=O)Nc1ncn[nH]1	0.5%	?	·	37.8%	-14.0%	35.5µM*
Cc1ccc(C(=O)NN2C(=O)c3ccc(S(=O)(=O)c4ccc(C(=O)O)cc4)cc3C2=O)cc1	5.1%	-2.5%	·	3.1%	15.8µM*	?
CCOC(=O)c1c(NC(=O)CCc2ccc(CC)o2)sc(C)c1C	?	24.9%	18.0%	1.3%	-6.9%	28.2µM*
COc1ccc(-c2ccc(SCC(=O)Nc3nccs3)nn2)cc1OC	5.7%	-36.0%	-3.8%	70.0%	?	3.5%
CCOC(=O)Cn1c2c(c(=N)c3c1CCC3)CCC2	4.2%	58.0%	16.9%	57.0%	-0.9%	11.8%[59 µM]
SMILES	Sfp PPTase inh	BAZ2B inh	L3MBTL1 block	HP1b chromo inh	JMJD2A Tudor	G9a inh
Cc1ccc(SCC(=O)Nc2oc(C)c3c(C)n[nH]c(=O)c23)cc1C	·	1.4%	-5.0%	40.2%	-20.0%	0.9%[12.7 µM]
O=C(O)c1ccc(Cl)c(S(=O)(=O)Nc2ccccc2Cc2ccccc2)c1	12.8%	1.9%	·	15.3%	-11.4%	79.4µM*
O=C(/C=C/c1cccs1)NC(=S)NNC(=O)Cc1cccs1	22.9%	9.0%	25.7%	25.7%	-4.8%	4.47µM*
Cc1cccc(NS(=O)(=O)c2ccc3c(c2)OCC(C(=O)N2CCCC2)O3)c1C (configuration not stated)	·	-14.1%	·	12.8%	-13.7%	4.5%[59 µM]
Cc1cccc(NS(=O)(=O)c2ccc(Br)s2)n1	11.0%	-8.1%	·	25.1%	-11.3%	?
O=C(O)COc1ccccc1/C=N/NC(=O)CSc1nc2ccccc2c(=O)n1-c1ccccc1	22.0%	?	·	0.9%	-28.1%	-2.5%
Cc1ccccc1CN1C(=O)C(O)(CC(=O)c2ccccc2)c2cc(Cl)ccc21 (configuration not stated)	·	0.8%	·	29.3%	-17.6%	-28.5%[59 µM]
O=C(Cc1ccccc1)NCc1ccccn1	15.5%	7.2%	15.8%	34.3%	7.6%	0.0%[0.501 µM]
O=C(O)c1ccc(NS(=O)(=O)c2cccc(C(=O)Nc3ccc(Br)cc3)c2)cc1	17.6%	7.4%	-2.7%[2.29 µM]	39.2%	-13.6%	20.4%[0.501 µM]
COc1ccc(N(Cc2cccs2)C(=O)c2ccc(OC)c(Cl)c2)cc1	·	-29.1%	·	58.3%	4.0%	26.6%[59 µM]
CC1(OC(=O)C2CCCC2)C(=O)C=C2C=C(c3ccsc3)N(c3ccc(CO)cc3)C=C2C1=O (configuration not stated)	5.7%	·	·	·	·	·
COC(=O)CCC(=O)Nc1sc(C)c(C)c1C(N)=O	14.1µM*	-15.4%	2.2%	?	?	2.82µM*
Cc1cc2cc3c(cc2nc1SCC(=O)O)OCCO3	13.9%	10.6%	6.6%	10.5%	-1.8%	10.2%[59 µM]
O=S(=O)(/C(=C/c1ccc(C(F)(F)F)cc1)c1nc2ccccc2[nH]1)c1ccccc1	-18.8%	-30.3%	-12.2%	-12.1%	79.4µM*	6.4%[59 µM]
Cn1cc(C(=O)c2ccc(Cl)cc2)cc1-c1nc2ccccc2n1C	11.5%	?	-8.1%	-16.2%	56.2µM*	·
CC(C)CN(C(=O)CSc1nnc(-c2cccs2)n1N)c1c(N)n(Cc2ccccc2)c(=O)[nH]c1=O	·	6.6%	-7.1%	25.6%	-7.6%	50.1µM*
O=[N+]([O-])c1cnccc1Nc1ccc(F)cc1	-9.7%	6.7%	-19.6%	22.4%	4.6%[11.4 µM]	13.4%[59 µM]
Cc1ccc(-n2c(Cc3cccn3C)nnc2SCC(=O)Nc2nnc(C)s2)cc1	5.6%	-30.4%	-7.2%	-6.6%	-33.3%	-7.5%[2.33 µM]
N#Cc1c(NC(=O)C2CC(c3ccccc3O)=NO2)sc2c1CCC2 (configuration not stated)	25.1µM*	-6.0%	11.2%	-18.9%	-17.9%	8.91µM*
O=[N+]([O-])c1c(Nc2ccccc2O)cc(Cl)c2nonc12	-63.6%	?	?	?	?	·
CCn1c(C2CCN(Cc3ccccc3)CC2)n[nH]c1=S	6.4%	7.1%	10.6%	32.1%	3.55µM*	-50.6%

Assay outcomes deposited in PubChem BioAssay by National Center for Advancing Translational Sciences (NCATS).
